Screening results: PubChem BioAssay, National Center for Advancing Translational Sciences (NCATS)
NPC1 prom act: NPC1 promoter activation; Huh7 NPC1 promoter luciferase reporter, 24 h; Potency, µM (highest dose often 9.22 µM), inactives show at the highest dose activation, hits mostly activators; 320,000 tested, 2.4% active; also: % of control where 0% means no effect; nearly all actives have a fitted effect of over 60% in size
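Quantitative HTS used a cell-based reporter: Huh7 cells stably bearing the NPC1 promoter upstream of luciferase were treated with compounds for 24 h, and promoter activation was read as luminescence.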
Rab9 prom act: Rab9 promoter activation | Huh7 Rab9 promoter-luciferase reporter, luminescence, 24 h | 320,000 tested, 2.8% active | AID 485297 | Potency, µM (series often up to 9.22 µM), without a hit: top-dose activation, negative = inhibition, most hits filed as activators; also: % of control where 0% means no effect; nearly all actives have a fitted effect of over 60% in size
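Huh7 cells stably carrying Rab9 promoter–luciferase reporter, plated 1500 cells/well, compound added after 2 h and incubated 24 h at 37 °C; luciferase luminescence then read after 10 min with detection reagent.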
SMN2 splice up: SMN2 splice variant enhancement. Potency, µM (titrated, usually from 46.1 µM), for inactives: top-dose activity change, positive = activation, actives largely listed as activators. 210,000 tested, 2.8% active. AID 1458. HEK293 SMN2-luciferase splicing reporter, luminescence, 30-36 h; also: % of control where 0% means no effect; nearly all actives have a fitted effect of over 55% in size
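qHTS luciferase splicing reporter: luminescence rises when SMN2 exon 7 is included in transfected HEK293 cells. Compound exposure lasted 30-36 h at 37C, with 4.5 mM final sodium butyrate as control, followed by a ONE-Glo read.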
ELG1 genotoxic: genotoxicity induction in ELG1-luciferase HEK293T cells | AID 504466 | 330,000 tested, 1.3% active | Potency, µM (highest dose often 46 µM), for inactives: at the top dose activity change, positive = activation, actives largely listed as activators | HEK293T ELG1-luciferase reporter, luminescence, 16 h; also: % of control where 0% means no effect; nearly all actives have a fitted effect of over 60% in size
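DMSO vehicle served as control against compound-treated ELG1-luciferase HEK293T cells; exposure lasted 16 hr at 37 °C and 5% CO2, followed by ONE-Glo luminescence detection after 30 min.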
FLuc counter: inhibits or activates purified firefly luciferase, miR-21 counter-screen; Potency, µM (titrated, usually from 57.5 µM), inactives show at the top dose activity change, negative = inhibition, actives largely listed as inhibitors; purified FLuc, Km substrates, luminescence inhibition; P08659; 360,000 tested, 6.9% active;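 also: plate controls were vehicle for no effect and reference inhibitor for full effect; nearly all actives have a fitted effect of over 55% in size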
Target sequence (P08659 whole entry, looked up): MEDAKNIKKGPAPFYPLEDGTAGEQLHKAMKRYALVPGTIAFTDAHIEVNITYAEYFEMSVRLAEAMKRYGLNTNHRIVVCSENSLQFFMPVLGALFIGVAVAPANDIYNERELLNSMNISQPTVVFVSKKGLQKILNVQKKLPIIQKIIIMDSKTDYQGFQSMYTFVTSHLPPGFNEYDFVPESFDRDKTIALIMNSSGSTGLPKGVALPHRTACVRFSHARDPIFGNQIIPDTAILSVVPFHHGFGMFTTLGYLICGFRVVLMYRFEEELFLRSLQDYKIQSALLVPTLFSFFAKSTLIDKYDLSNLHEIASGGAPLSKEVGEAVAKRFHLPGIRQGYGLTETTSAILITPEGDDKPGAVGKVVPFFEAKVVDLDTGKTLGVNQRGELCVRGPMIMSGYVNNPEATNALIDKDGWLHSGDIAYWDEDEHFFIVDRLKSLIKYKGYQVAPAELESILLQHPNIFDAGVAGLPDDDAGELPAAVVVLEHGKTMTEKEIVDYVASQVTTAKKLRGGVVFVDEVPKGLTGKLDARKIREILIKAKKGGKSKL
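Purified P. pyralis luciferase (10nM final) with 10uM D-luciferin and 10uM ATP (Km levels) in 50mM Tris acetate pH 7.5, 10mM Mg acetate, 0.01% Tween-20, 0.05% BSA; qHTS 6-point titration, ~60 µM downward; luminescence read.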
Luc counter: counter-screen: inhibitors of Kinase-Glo firefly luciferase; 200,000 tested, 0.28% active; Potency, µM (highest dose often 38.3 µM), inactives show at the top dose activity change, negative = inhibition, most hits filed as inhibitors; Q27757; Kinase-Glo luciferase, ATP luminescence, 8 min; also: % is scaled to controls: 0 for no effect and ±100 for the full control effect; nearly all actives have a fitted effect of over 60% in size
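Compounds were added to a substrate mix at pH 7.2 (50 mM imidazole, 10 uM ATP, within the enzyme's linear range), followed by Kinase-Glo detection reagent; luminescence was measured after 8 minutes at ambient temperature.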
* hit, by the source's call; ? = inconclusive; . = no result shown; [ ] = remark or other dose. An excerpt weighted towards active compounds, which were near 7.3% of everything screened. Calls follow the shape of the dose curve; as a rule, active = well fitted curve in the direction sought with a large enough effect; inconclusive = small, poorly fitted or top-dose-only effect, or another doubt; inactive = no such curve, though single readings can be large; an effect the other way counts as inactive or inconclusive. Potency is read from the fitted curve at half-maximal effect.

SMILES	NPC1 prom act	Rab9 prom act	SMN2 splice up	ELG1 genotoxic	FLuc counter	Luc counter
CN(C)c1ccc(-c2noc(-c3ccccc3O)n2)cc1	0.708µM*	?	31.6%	?	0.269µM*	?
Cc1cc(C(=O)COC(=O)CC2Sc3ccccc3NC2=O)c(C)n1-c1ccccc1 (configuration not stated)	14.6%	18.0%	-8.7%	8.1%	6.01µM*	1.2%
CCOC(=O)c1[nH]c(C)c(CCC(=O)N2CCN(c3cc(Cl)ccc3C)CC2)c1C	.	.	.	.	-10.0%	.
COC(=O)c1cc(-c2cccc(OC)c2)n[nH]1	3.7%	14.9%	?	10.0%	?	-0.7%
COC(=O)CC1Oc2ccc(Cl)cc2-n2cc(-c3ccc(C)cc3)nc21 (configuration not stated)	.	.	0.9%	.	-7.4%	.
CCc1ccc(Nc2nnc(SCC(=O)NCCN3C(=O)CSC3=O)s2)cc1	28.1%	?	11.2µM*	?	1.9µM*	-16.4%
CN(C)C1CCN(C(=O)c2ccc(-n3c(=O)c(=O)[nH]c4ccccc43)cc2)C1 (configuration not stated)	.	.	.	.	.	-1.9%
COC(=O)c1ccc(NC(=S)NNC(=O)c2ccccc2)cc1	5.1%	0.5%	.	-3.0%	23.9µM*	0.9%
Cc1ccc(NC(=O)Cn2c(-c3cncs3)nc3ccccc32)c(Br)c1	.	.	-11.9%	.	0.6%	.
CC1CCN(C(=O)c2ccc(NC(=O)c3nsc4ccccc34)cc2)CC1	.	.	.	.	7.57µM*	.
O=C(Nc1cnc2ccccn2c1=O)c1ccc(Cl)cc1Cl	0.316µM*	0.282µM*	1.58µM*	?	1.69µM*	?
Clc1ccc(-c2nnc(-c3ccccc3Cl)o2)cc1	0.631µM*	0.447µM*	.	?	1.2µM*	.
Cc1cccc(N2CCN(C3(c4ccccc4)C(=O)c4ccccc4C3=O)CC2)c1C	.	.	.	.	-1.6%	.
CC(C)(C)c1ccc(-c2nc3cc(NC(=O)c4cccc(Br)c4)ccc3o2)cc1	.	.	-9.3%	.	2.0%	.
CCOc1ccccc1N(CC)C(=O)Cn1ncc2c([nH]c3ccccc32)c1=O	.	.	.	.	-1.1%	.
Cc1nnc(NCCc2ccccc2)c2ccccc12	1.58µM*	1.41µM*	.	9.2µM*	7.57µM*	.
CCC(=O)N1C2=C(c3ccccc3[C@@H]1CC(=O)Nc1ccc3ccccc3c1)[C@@H]1C(=O)N(c3ccccc3)C(=O)[C@@H]1[C@H](C)C2	.	.	-2.4%[9.22 µM]	.	.	-4.3%[7.66 µM]
Cc1ccc(C(=O)Nc2cnc3ccccn3c2=O)cc1	2.24µM*	1.58µM*	11.2µM*	4.61µM*	16.9µM*	?
Cc1nn(-c2ccccn2)c2c1-c1nc(N3CCOCC3)ncc1CC2	6.3%	10.4%	-26.7%	2.0%	-10.5%	-1.0%
C/C(=N\NC(=O)c1ccc(O)cc1)c1ccc2c(c1)OCCO2	22.0%	28.0%	.	?	13.5µM*	.
Cc1nn(-c2ccc(Cl)cc2)c(=O)c2ccccc12	4.47µM*	2.82µM*	12.6µM*	?	16.9µM*	-0.3%
COc1ccc(C(=O)Nc2cccc(-c3ccc(N4CCOCC4)nn3)c2)cc1	?	3.98µM*	.	2.5%	2.39µM*	.
Cc1nn(-c2nc3ccccc3[nH]2)c(=O)c2ccccc12	?	0.1µM*	-98.4%	?	0.0757µM*	1.41µM*
C=CCOc1ccc(/C=C/C(=O)OCC(=O)N2CCN(C(C)=O)CC2)cc1	.	.	.	2.1%	.	.
COc1cc(C(=O)Nc2ccc3nc4n(c(=O)c3c2)CCCC4)ccc1Br	-2.0%	-1.5%	.	-2.8%	-0.4%	.
COc1cccc(C(=O)OCC(=O)c2c[nH]c3ccccc23)c1OC	19.4%	?	.	15.0%	9.53µM*	.
CC(C)(C)c1ccc(OCCn2ccccc2=O)cc1	1.41µM*	1.12µM*	11.2µM*	4.61µM*	5.36µM*	9.9%
C/C(=N/NC(=O)c1ccc2nc[nH]c2c1)c1cccs1	2µM*	1.41µM*	11.2µM*	?	10.7µM*	-5.3%
Cc1cccc(C(=O)Nc2cccc(OCc3cc(=O)n4ccccc4n3)c2)c1	.	.	.	.	4.4%	.
